# Measured values taken from ChEMBL document CHEMBL3988442, “University of Dundee, Small-Polar-MMV Screening Library” (2021).
# Screen size: about 48,000 compounds; about 13,000 (27%) showed an effect of 50% or more. The list shows a part of the results.
# Tested on: Wolbachia pipientis
# Assay: Anti-Wolbachia Cell-Based Screen
# Type: functional
# Design: scale not given: in the data most compounds retested in dose-response had high values
# Conditions: 5 µM
row,Compound,Percent Effect [%]
1,N#Cc1cccc(C(=O)N2CCn3c(Cn4cncn4)cnc3C2)c1,83.01
2,CC[C@H](C)[C@H](NC(=O)Cc1csc(-c2cccc(Cl)c2)n1)C(=O)O,-0.2804
3,COc1cc(CNc2nncs2)cc(OC)c1OC,-2.056
4,Cc1ccc(NC2CCN(C(=O)c3ccc(Cl)o3)CC2)nn1,-2.526
5,O=C1NCCN2CCN(C(=O)NCCc3ccccc3)CC12 (configuration not stated),-9.412
6,O=C(Nc1ccccc1OC1CCOC1)c1ccon1 (configuration not stated),-7.759
7,Cc1cc(N2CCOC(C)(C(=O)N(C)C)C2)ncn1 (configuration not stated),147.4
8,CCCS(=O)(=O)C(C)C(=O)Nc1ccc2oc(C3CC3)nc2c1 (configuration not stated),3.211
9,COc1cnc(N2CCC(c3ncc[nH]3)CC2)nc1,16.53
10,O=C(O)C(F)(F)F.c1coc(CN2Cc3ccnn3CC(COCC3CC3)C2)c1 (configuration not stated),5.412
11,CCc1cnc(N)nc1NCCCN1CCCCC1CO (configuration not stated),90.38
12,O=C(c1ccnnc1)N1CCO[C@H]2[C@@H](OCc3cccnc3)CC[C@@H]21,-4.529
13,CN(C)c1ccc(C(=O)N2CCCC2c2ccc(Cl)cc2)cc1 (configuration not stated),5.929
14,O=C(C1CCOC1)N1CCC(Cn2cc(-c3ccsc3)nn2)CC1 (configuration not stated),-11.04
15,Cc1ccc(-c2csc(-c3cccc(C(=O)O)c3)n2)cc1,-9.33
16,CC1(C)CC1(C(=O)N1CC(c2cccnc2)C1)c1ccccc1F (configuration not stated),-22.23
17,COC(=O)c1cccn1C1CCN(CCN2C(=O)CCC2=O)CC1,85.14
18,CC(C)n1ccnc1C1CCCN(c2ccncc2F)C1 (configuration not stated),20.23
19,COCc1nc(N(C)C)ncc1C(=O)Nc1ccn(C)n1,4.031
20,CC1(C(=O)N2CCOCC2)CNCCO1.Cl (configuration not stated),81.13
21,CNCc1ccc([C@@H]2CN(C)C[C@H]2C(N)=O)cc1.Cl,68.94
22,CC(C)NC(=O)CSc1nc2c(cnn2CCO)c(=O)[nH]1,147.9
23,Cn1nnc2c(sc3nc(N4CCOCC4)c4c(c32)CCC4)c1=O,117

row,Compound,Percent Effect [%]
1,COCCC1(CO)CCCN(Cc2ccc(F)c(C)c2)C1 (configuration not stated),-0.7036
2,O=C(c1ncc[nH]1)N1CCC(Cn2cc(-c3cccc(Cl)c3)nn2)CC1,-5.477
3,CN(C)CC1CCCCN1C(=O)c1ccc(N2CCOCC2)cc1 (configuration not stated),108.2
4,O=C(Cc1ccc(O)c(F)c1)N1CCC2(CCNCC2)CC1,3.875
5,CCSCc1cccc(NC2CCN(C)C2=O)c1 (configuration not stated),-4.409
6,CC(=O)N1CCC(c2nc3ccc(NC4CCC4)cn3n2)CC1.O=C(O)C(F)(F)F,124.1
7,Cn1cc(CCNC(=O)N2CCCC(c3nncn3C)C2)cn1 (configuration not stated),107
8,CC1=Nc2c(c(=O)[nH]n2C2CCCCC2)C(c2ccc(C(=O)O)cc2)S1 (configuration not stated),110.1
9,Cc1ccc(CN2CCOC(C)(c3cnn(C)c3)C2)cc1 (configuration not stated),-10.42
10,CCOc1ccccc1C(C(=O)O)N(C)Cc1nnc(C)o1 (configuration not stated),103.2
11,CC(C)(NS(C)(=O)=O)C(=O)NCCc1csc2ccccc12,9.786
12,COCCN1C(=O)CCC12CCCN(Cc1nccs1)CC2.O=C(O)C(F)(F)F (configuration not stated),12.79
13,Cc1cccc(C2CCCN(C(=O)CN3CCC(C(N)=O)CC3)C2)c1 (configuration not stated),-7.369
14,NC(=O)C1CN(c2ccc3c(Cl)ccnc3c2F)CCO1 (configuration not stated),-12.11
15,COCCC(=O)NCC1Cn2nnc(-c3cccc(F)c3)c2CO1 (configuration not stated),-4.513
16,CN(C)CC(=O)N1CCCC1c1ccccn1 (configuration not stated),98.84
17,O=S(=O)(NC1CCC2(CC1)OCCO2)c1cccc(Br)c1,-35.45
18,Cc1ccc(OCCN2CCC(c3nc(C)n4c(C)csc34)CC2)cc1,140.7
19,Cn1nc(COc2cccnc2)c2c1CCN(c1ncccn1)C2,87.22
20,Cc1noc(C)c1CN1CCCC1c1nc(-c2ccccc2)no1 (configuration not stated),-6.071
21,CN(C)C(=O)NC1COC2(CCN(S(=O)(=O)c3ccccc3)CC2)C1 (configuration not stated),5.169
22,Oc1ccccc1CN1CCC(n2cc(-c3ccc(F)cc3)nn2)CC1,-4.662
23,CC(C)c1cc(C(=O)NCc2nc(-c3ccc(F)cc3)n[nH]2)n[nH]1,8.194

row,Compound,Percent Effect [%]
1,CCOC(=O)CNC(=O)N1CCc2onc(-c3ccc(Cl)cc3)c2C1,-4.75
2,O=C(c1cnc(-c2cccs2)s1)N1CCCC(n2cccn2)C1 (configuration not stated),0.5894
3,Cc1nc(NCc2cccnc2)c2c(n1)c(C)nn2C,-9.557
4,Fc1ccc(CN2CCCC2Cn2cncn2)c2ncccc12 (configuration not stated),11.89
5,COCc1noc(Cn2c(C)cc(C(F)(F)F)cc2=O)n1,123.4
6,CCc1ccc(OCC(O)CN2CCC(O)CC2)cc1 (configuration not stated),11.05
7,O=S1(=O)NCC2(CCN(c3ncc(F)cn3)CC2)COc2ccccc21,-10.54
8,Cc1nc(C)c2c(n1)CCN(C(=O)C1(C#N)CC1)CC2,-4.604
9,CCS(=O)(=O)N1CCCC(Cc2cnccn2)C1 (configuration not stated),118.2
10,Cc1cnn(CC2CCCN2C(=O)c2cc(C)no2)c1 (configuration not stated),3.618
11,COCCn1cc(C(=O)N2CCCC2c2ccccc2C)ccc1=O (configuration not stated),-35.63
12,CS(=O)(=O)NCc1cc(=O)n2c(n1)CN(Cc1ccco1)CCC2.O=C(O)C(F)(F)F,-0.8444
13,CCOCC(O)CN1CCN(C(=O)c2ccccc2F)CC1 (configuration not stated),82.64
14,C1CCC(c2nc3c(c(N4CCN5CCCC5C4)n2)CCNCC3)C1 (configuration not stated),-7.963
15,CC(C)COC(=O)N1CC(=O)N(CCCc2ccccc2)CC(O)C1 (configuration not stated),111
16,O=C(c1ccncc1)N1CCC2(CC1)CC(Oc1cccnc1)CO2 (configuration not stated),-1.534
17,COCCN1CCO[C@@H]2CN(Cc3cc(OC)cc(OC)c3)C[C@@H]2C1.O=C(O)C(F)(F)F.O=C(O)C(F)(F)F,4.168
18,CC(C)CC(CNC(=O)NCc1cc[nH]n1)N1CCOCC1 (configuration not stated),6.619
19,CCN(Cc1ncc(C(C)(C)C)o1)Cc1ccccc1C,-27.71
20,CCN(CC)Cc1nc2c(o1)CN(C(=O)c1ccncc1F)C2,11.31
21,O=C(NCC1CC1)[C@@H]1CC[C@@H]2[C@@H](CCN2CCOCc2ccccc2)O1,-46.75
